Measurements taken from PubChem BioAssay (NCATS).
Unmarked numbers belong to inactive results. The rule behind the calls is not given here.

Each compound was assayed on HIV-1 nucleocapsid protein NCp7 (binding to TG oligonucleotide) (assay: HIV Nucleocapsid (AID 346;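 note: potency is for inhibitors that block NC binding and lower polarization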)). Details: HIV-1 NC / fluorescein-TGTGTGTG probe, fluorescence polarization.
Method: NCGC Assay Overview: HIV-1 nucleocapsid protein (HIV-1 NC) is a small (6.5 kDa) basic zinc-finger protein which participates in packaging of viral genomic RNA. The spacing and metal-chelating residues (3 Cys, 1 His) of the Cys-X2-Cys-X4-His-X4-Cys Zn fingers are conserved among all known retroviruses (J. Med. Chem. 1998, 41, 1371-1381). HIV-1 NC was assayed for its binding to the consensus sequence single-stranded 5'-TGTGTGTG. […] High salt was included to increase the stringency of binding and inhibitor screen. Reducing agents and zinc were present to stabilize the nucleocapsid zinc-finger protein.
NCGC Assay Protocol Summary: Buffer. Hepes pH 7.5, 250mM NaCl, 1uM ZnCl2. 0.004% polyethylene glycol 20000. TCEP (100 uM) and 2-Mercaptoethanol (5 mM), added fresh the day of the experiment. Reagents/Controls. 10 nM TG4xF only in columns 3 and 4 as negative control. 10 nM TG4xF/100 nM HIV-1 NC in columns 1, 2, 5-48. Titration of control compound NSC-13778 (from 20 mM, then 1:2) pin-transferred to column 2. Assay Steps. Two uL of reagents were dispensed to 1536-well Kalypsys black plates. The plates were centrifuged for 1 min at 1000 rpm. Compounds and controls (20 nL) were transferred via Kalypsys PinTool. The plates were incubated for 1 hr at room temperature, and then read on ViewLux (Perkin-Elmer). High-throughput CCD imager using fluorescein polarization filter set and 45 seconds exposure time.
Potency is the fitted concentration of half-maximal effect.

| SMILES | Potency |
| --- | --- |
| O=C(Nc1ccccc1)N1CC2(CCN(C(=O)c3cnccn3)CC2)C1 | > 20 µM |
| COc1ccc2[nH]cc(CCNc3ncncc3-c3ccccc3OC)c2c1 | > 20 µM |
| COc1ccc(-c2nc3cnc(N4CCNCC4)nc3n(-c3ccc(OC)cc3)c2=O)cc1 | > 20 µM |
| N#CCCn1c(=O)c(-c2ccc(Cl)cc2)nc2cnc(Oc3ccccc3)nc21 | > 20 µM |
| Cc1noc(C)c1-c1nc(NCc2ccccc2)c2ccccc2n1 | > 20 µM |
| CN1CCN(c2ccnc(-c3ccccc3C(F)(F)F)n2)CC1 | > 20 µM |
| FC(F)(F)c1ccccc1-c1nc(NCCN2CCOCC2)c2ccccc2n1 | > 20 µM |
| CNc1nc(-c2cccc(NS(C)(=O)=O)c2)nc2ccccc12 | > 20 µM |
| COC(=O)N1CCC[C@@]2(CCN(C(=O)Nc3ccc(OC)cc3)C2)C1 | > 20 µM |
| N#Cc1cccc(NC(=O)N2CCCC3(CCN(C(=O)c4csnn4)CC3)C2)c1 | > 20 µM |
| CN1CCN(c2ncc3nc(CCc4ccccc4)c(=O)n(Cc4cccs4)c3n2)CC1 | > 20 µM |
| Cc1noc(C)c1-c1cncnc1N1CCN(C)CC1 | > 20 µM |
| FC(F)(F)c1ccccc1-c1cncnc1-n1ccnc1 | > 20 µM |
| N#Cc1cccc(-c2nccc(NCc3cccnc3)n2)c1 | > 20 µM |
| COc1ccc(-c2nc3cnc(N4CCNCC4)nc3n(CCc3ccccc3)c2=O)cc1 | > 20 µM |
| O=C(c1cccc(F)c1)N1CCC[C@@]2(CCN(c3ncccn3)C2)C1 | > 20 µM |
| CCNc1ncc2nc(-c3ccc(OC)cc3)c(=O)n(C)c2n1 | > 20 µM |
| Cc1cnc(CNc2ccnc(-c3cccnc3)n2)cn1 | > 20 µM |
| O=c1cnc2cnc(N3CCNCC3)nc2n1Cc1cccs1 | > 20 µM |
| Cn1cccc1C(=O)N1CCC[C@@]2(CCN(C(=O)Nc3cccc(F)c3)C2)C1 | > 20 µM |

| SMILES | Potency |
| --- | --- |
| COc1ncc2nc(-c3cccs3)c(=O)n(CCC#N)c2n1 | > 20 µM |
| N#CCCn1c(=O)c(CCc2ccccc2)nc2cnc(Nc3ccccc3)nc21 | > 4 µM |
| O=C(Nc1ccccc1)N1CCCC2(CCN(C(=O)c3ccco3)CC2)C1 | > 20 µM |
| CC(=O)NCCNc1ccnc(-c2ccccc2C)n1 | > 20 µM |
| COCCNc1ncnc2ccc(-c3c(C)noc3C)cc12 | > 20 µM |
| COc1ccccc1-c1nccc(NCc2cccc(C)c2)n1 | > 20 µM |
| Cc1cnc(CNc2ncncc2-c2ccccc2C#N)cn1 | > 20 µM |
| COCC(=O)N1CCC2(CCN(Cc3cc(C(F)(F)F)cc(C(F)(F)F)c3)CC2)CC1 | > 20 µM |
| O=C(c1cc(C(F)(F)F)cc(C(F)(F)F)c1)N1CCC2(CCCN(c3ccccc3)C2)CC1 | > 20 µM |
| Cc1nc2cnc(N3CCNCC3)nc2n(Cc2cccs2)c1=O | > 4 µM |
| O=C(c1cc(C(F)(F)F)cc(C(F)(F)F)c1)N1CCC[C@@]2(CCN(c3ncccn3)C2)C1 | > 20 µM |
| O=S(=O)(c1ccccc1)N1CCC2(CC1)CN(Cc1nccs1)C2 | > 20 µM |
| COc1ccc(C(=O)N2CCC3(CCN(C(=O)Nc4ccccc4)CC3)CC2)cc1 | > 20 µM |
| CCNc1ncc2nc(CCc3ccccc3)c(=O)n(CCOC)c2n1 | > 20 µM |
| Cc1nc2cnc(N3CCN(C)CC3)nc2n(Cc2ccc(F)cc2)c1=O | > 20 µM |
| COc1ccc(-c2nc3cnc(Oc4ccccc4)nc3n(C3CC3)c2=O)cc1 | > 20 µM |
| COc1cccc(Cn2c(=O)c(C)nc3cnc(Nc4cccc(OC)c4)nc32)c1 | > 20 µM |
| Cc1cnc(CNc2ncncc2-c2cccc(NS(C)(=O)=O)c2)cn1 | > 20 µM |
| COc1ccc(C(=O)N2CCC3(CC2)CCN(C(c2ccccc2)c2ccccc2)CC3)cc1 | > 20 µM |
| COc1ccc(Oc2ncc3nc(CCc4ccccc4)c(=O)n(C[C@H]4CCCO4)c3n2)cc1 | > 20 µM |
